Compound activity from PubChem BioAssay.
HIF-2a block: inhibitors of HIF-2a | 786-0 RCC cells HIF-2a reporter, luciferase luminescence, overnight | inhibition, % at 18.8 µM | hit rate 0.72% among 360,000 | AID 624352;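 active = inhibition of the luminescence signal of 40% or more relative to plate controls, in a single-dose primary screen at 18.75 µM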
TWEAK Fn14 block: blocks TWEAK-Fn14 interaction in a reporter cell assay. AID 1159606. TWEAK-stimulated Fn14 reporter cells, luciferase luminescence, 8 h. hit rate 2% among 360,000. inhibition, % at 10 µM; in the data active = inhibition above about 50%
EBV LMP1 NFkB: reduces LMP1-driven NF-kappaB luciferase signal; inhibition, % at 12.5 µM; hit rate 0.69% among 350,000; LMP1-induced NF-kappaB luciferase reporter cells, luminescence; in the data active = inhibition above about 41%;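 also: 0% = neutral control wells and 100% = reference inhibitor control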
Peg3 promoter: inhibitors of Peg3 promoter. HeLa PEG-Prom luciferase reporter, luminescence, overnight. inhibition, % at 20 µM. hit rate 1.7% among 360,000. AID 588405;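 active = inhibition of at least 50% at 20 µM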
TRPM1 prom inh: MITF TRPM1 promoter inhibition in SK-MEL-5 cells; inhibition, % at 12.5 µM; hit rate 0.83% among 330,000; SK-MEL-5 TRPM1 promoter luciferase, 24 h;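 active = mean inhibition across replicates of 60% or more, whatever share of single replicates reaches that level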
TROY NFkB inh: TROY signaling inhibition | Q293 LMP1-TROYcd NF-kB luciferase reporter, 4 h | inhibition, % at 10 µM | hit rate 0.98% among 360,000 | AID 1347056;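 active = compounds whose plate-normalised and pattern-corrected inhibition of the luciferase reporter signal at the single screening dose is 50% or more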
The depositor's hits bear a star; · = not tested or not shown. Shown are actives, neighbours in structure and some others; about 4% of the full set was active somewhere.

SMILES | HIF-2a block | TWEAK Fn14 block | EBV LMP1 NFkB | Peg3 promoter | TRPM1 prom inh | TROY NFkB inh
COc1cccc(CNC(=O)CCN2C(=O)[C@@H]3Cc4ccccc4CN3C2=O)c1 | -4.8 | -6.2 | -2.5 | -11.5 | 2.9 | 5.4
Cc1ccc2occ(/C=N/NC(=O)c3ccccc3Br)c(=O)c2c1 | 34.0 | 71.3* | 0.1 | 29.1 | -7.4 | 40.0
COc1ccc(/C=N/Nc2ncnc3c2[nH]c2ccc(C)cc23)c(OC)c1OC | -10.0 | -50.6 | 0.4 | 73.3* | 2.1 | -20.3
CN1C(=O)N(C)c2ccc(C=O)c3cccc1c23 | 12.3 | -25.3 | 85.7* | 34.5 | -0.4 | 5.6
O=C(NCCc1ccc(F)cc1)c1ccc(NS(=O)(=O)c2ccc3[nH]c(=O)[nH]c3c2)cc1 | 3.0 | -3.2 | -1.9 | -0.4 | -6.6 | -27.7
NS(=O)(=O)c1cccc(NC(=O)COC(=O)CN2C(=O)c3ccccc3C2=O)c1 | 4.7 | 4.6 | -1.3 | 2.5 | 4.2 | -7.6
CCN(CC)C(=O)C1=C(C)N(Cc2ccc(C(C)(C)C)cc2)C(=O)C(CC(=O)NCc2cccs2)C1 (stereo not given) | -26.2 | 15.7 | 2.4 | 6.0 | · | 4.7
Cc1onc(COc2ccccc2O)c1Br | -15.2 | -1.7 | 0.8 | -29.6 | -23.0 | -17.1
Cc1ccc([N+](=O)[O-])cc1S(=O)(=O)N(C(=O)c1ccncc1)c1ccc2oc3c(c2c1)CCCC3 | 15.2 | -2.5 | 2.4 | -1.9 | 2.1 | 21.7
Cn1cccc1/C=C1\CCc2ccccc2C1=O | -181.5 | 75.8* | 16.3 | -101.7 | -6.5 | 23.7
CCOC(=O)Nc1ccc2c(c1)N(C(=O)CCN(CC)CC)c1ccccc1S2=O (stereo not given) | 27.9 | 64.5* | 3.2 | 57.8* | 10.8 | 54.5*
Cc1cc(C(=O)CSc2ccc(F)cc2)cc(C)c1OC(=S)N(C)C | -0.9 | 99.8* | 23.5 | -36.4 | 17.4 | ·
CC(Oc1ccc2ccc(=O)oc2c1)C(=O)NC(Cc1c[nH]c2ccc(O)cc12)C(=O)O (stereo not given) | 4.6 | 4.1 | -3.6 | -2.8 | 4.1 | 11.7
COc1cccc(N=Nc2ccc3cccnc3c2O)c1 | -70.0 | -130.2 | 38.9 | -15.8 | 43.4 | 17.4
O=C(CCl)N1c2ccccc2Sc2c1ccc1ccccc21 | -41.3 | -13.2 | 2.9 | 58.2* | 30.0 | -66.4
CCc1cc2cc(C)ccc2nc1SCC(=O)NC1CCCC1 | 7.2 | 12.7 | -1.2 | 28.7 | -0.6 | 18.1
COc1ccc2[nH]cc(C(=O)CN3CC(C)CC(C)C3)c2c1 (stereo not given) | 5.3 | 6.1 | 0.3 | -9.9 | 5.3 | 1.7
Cc1cc(C)c(OCCCNC2CCCC2)c(Br)c1 | 17.7 | -10.4 | -34.8 | 0.8 | -18.2 | 4.4
COc1cc(C(=O)Nc2nc3ccc(C)cc3s2)ccc1OCc1c(C)noc1C | -55.9 | 50.4* | 7.0 | -50.6 | 18.1 | -19.3
Cc1c(Cl)cccc1NC(=S)N=Nc1c(O)n(CN2CCOCC2)c2ccccc12 | 24.7 | 104.7* | 28.5 | 20.3 | 23.6 | 32.6
CCCCNC(=O)c1ccc2c(SCC(=O)O)c3c(nc2c1)CCCC3 | 14.1 | -1.9 | -2.2 | -129.9 | 6.8 | -6.4
CC(=O)CCSc1ncnc2sc(-c3ccccc3)cc12 | -251.4 | 5.7 | -25.0 | -470.4 | -75.5 | 11.5
COc1ccc(C(C[N+](=O)[O-])c2c(-c3ccccc3)cc3ccccn23)cc1OC (stereo not given) | 3.8 | -5.6 | -1.4 | 6.3 | 1.3 | -12.7
Cc1cnc(C2OCCO2)c2cccc([N+](=O)[O-])c12 | -10.5 | -1.4 | -4.1 | -27.3 | · | 19.7
Cc1ccc(/C=C/S(=O)(=O)NCC(=O)OCC(=O)N2CC(=O)Nc3ccccc32)cc1 | 12.8 | 8.2 | 0.8 | -1.5 | 12.9 | 11.0
SMILES | HIF-2a block | TWEAK Fn14 block | EBV LMP1 NFkB | Peg3 promoter | TRPM1 prom inh | TROY NFkB inh
Cn1cc(C(=O)N/N=C/c2c(O)ccc3ccccc23)ccc1=O | -2.1 | -4.7 | 62.1* | 42.5 | 68.8* | 5.7
Cc1cccc(/C=N/NC(=O)c2cc(Br)ccc2OCc2ccccc2)n1 | 13.8 | -11.2 | 6.7 | 46.0 | 18.7 | 13.4
COc1cc(-c2cc(C(=O)Nc3ccc(S(=O)(=O)NCc4ccco4)cc3)c3ccccc3n2)cc(OC)c1OC | 10.8 | 14.0 | -52.6 | 58.5* | 9.7 | 7.8
NC(c1ccc(F)c(F)c1)c1nc(-c2cc(F)cc(F)c2)cs1 (stereo not given) | -4.9 | -14.3 | · | -11.5 | · | -14.5
CCc1nc2nc(C)c(NS(=O)(=O)c3ccc(Cl)cc3)c(=O)n2[nH]1 | 8.1 | -0.8 | 0.4 | -11.5 | -2.6 | -7.3
Cc1ccc(/C=C/c2nc3ccccc3s2)s1 | 22.1 | 86.4* | 42.9* | -26.0 | 40.4 | 76.4*
Cc1c(CCC(=O)N[C@@H](CCCNC(N)=O)C(=O)O)c(=O)oc2cc3oc4c(c3cc12)CCCC4 | 67.4* | 47.5 | 7.5 | -74.1 | 22.7 | 20.4
CC(C)c1nnc(NC(=O)CCCC(=O)O)s1 | -0.3 | 75.8* | 3.8 | -1.5 | 5.5 | ·
CCOC(=O)/C(C#N)=C/c1c[nH]c2ccccc12 | -148.4 | -10.3 | -5.5 | -179.8 | -3.6 | -64.6
NS(=O)(=O)c1ccc(CNC(=O)/C=C/c2ccc(S(=O)(=O)N3CCOCC3)cc2)cc1 | 10.3 | -9.6 | -7.3 | -0.3 | -11.6 | -6.1
CCOC(=O)c1ccn(CSc2c(F)c(F)cc(F)c2F)n1 | -2.8 | 3.7 | 3.4 | -5.2 | -12.2 | -15.3
Cc1c(C(=O)NCc2ccc3c(c2)OCCO3)sc(=O)n1Cc1cccc(C(F)(F)F)c1 | 16.6 | 17.9 | · | 12.6 | · | 20.1
O=C(CS(=O)c1ccc(C(F)(F)F)cc1[N+](=O)[O-])Oc1ccccc1 (stereo not given) | 21.1 | -12.2 | -13.2 | 79.5* | 87.5* | 12.1
CC1(c2ccccc2)CC(C)(C)N2C(=O)C3(C(C#N)=C(N)Oc4cc(O)ccc43)c3cccc1c32 (stereo not given) | 32.6 | 56.6* | 4.7 | 22.3 | 3.0 | 32.7
Cc1ccc(C(=O)c2coc3ccc(O)cc23)cc1 | -194.3 | 55.9* | 10.3 | -219.6 | -69.9 | -14.7
COc1ccccc1-c1noc(-c2ccccc2)n1 | -227.8 | -10.5 | 47.2* | -289.0 | -29.8 | -43.9
O=S(=O)(c1ccccc1)N(CC1CO1)c1cc(Cl)ccc1Cl (stereo not given) | 17.5 | 18.6 | -5.4 | 9.3 | -7.1 | 8.8
CC(C)C[C@@H](CN1CCC[C@@H]1CN1C(=S)NC[C@@H]1Cc1ccc(O)cc1)N1C[C@H](Cc2ccc(O)cc2)N(CCc2ccccc2)C1=S | -21.6 | 10.3 | · | 77.7* | · | 11.0
CCCCCCCCOC(=O)c1c(CSC(=N)N)n(C)c2cc(Br)c(OC(C)=O)cc12 | -0.2 | -42.9 | · | 97.6* | · | 12.1
Clc1nc(Cl)c2ncn(-c3ccccc3)c2n1 | -95.6 | 16.7 | 0.4 | 80.9* | 29.7 | 11.1
CCOc1ccc(NS(=O)(=O)c2cnc(Cl)c(Cl)c2)cc1 | 34.6 | 53.2* | 4.7 | 8.3 | -14.1 | 28.7
CCOc1ccc(-c2[nH]ncc2Oc2ccccc2OCC)c(O)c1 | 25.3 | 30.8 | -4.1 | 54.6* | 14.7 | -17.2
CCN(C(=O)CSc1nnc(-c2ccccc2OC)n1N)c1c(N)n(Cc2ccccc2)c(=O)[nH]c1=O | 7.1 | 15.9 | 0.6 | 4.0 | -7.8 | -4.6
CN(C)c1ccc(-c2cc(O)c3ncccc3c2)cc1 | -213.0 | -70.8 | 0.9 | -145.9 | -20.8 | -55.8
